# Measurements: PubChem BioAssay (NCATS)
# Inconclusive results are not listed. A call without a number means that no potency is given here. Active and inactive are the calls of the source. Unless noted, the call rests on the fitted dose curve; in most records, active means well fitted curve in the direction sought with a large enough effect; inconclusive means small, poorly fitted or top-dose-only effect, or another doubt; inactive means no such curve, though single readings can be large; an effect the other way counts as inactive or inconclusive.
# Assays:
# [1] = molecular target: Rap guanine nucleotide exchange factor 4 (Homo sapiens) (UniProt Q8WZA2); assay: Confirmatory qHTS for agonist of cAMP-regulated guanine nucleotide exchange factor 4 (EPAC2) (AID 1645884); details: EPAC2 GEF activity, Rap1B-BODIPY-GDP fluorescence; series mostly up to 154 µM;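 further: nucleotide exchange releases bodipy-GDP from Rap1 and this lowers its fluorescence; nearly all actives have a fitted effect of over 65% in size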
# Rap guanine nucleotide exchange factor 4 (Homo sapiens), sequence (Q8WZA2 whole entry, looked up): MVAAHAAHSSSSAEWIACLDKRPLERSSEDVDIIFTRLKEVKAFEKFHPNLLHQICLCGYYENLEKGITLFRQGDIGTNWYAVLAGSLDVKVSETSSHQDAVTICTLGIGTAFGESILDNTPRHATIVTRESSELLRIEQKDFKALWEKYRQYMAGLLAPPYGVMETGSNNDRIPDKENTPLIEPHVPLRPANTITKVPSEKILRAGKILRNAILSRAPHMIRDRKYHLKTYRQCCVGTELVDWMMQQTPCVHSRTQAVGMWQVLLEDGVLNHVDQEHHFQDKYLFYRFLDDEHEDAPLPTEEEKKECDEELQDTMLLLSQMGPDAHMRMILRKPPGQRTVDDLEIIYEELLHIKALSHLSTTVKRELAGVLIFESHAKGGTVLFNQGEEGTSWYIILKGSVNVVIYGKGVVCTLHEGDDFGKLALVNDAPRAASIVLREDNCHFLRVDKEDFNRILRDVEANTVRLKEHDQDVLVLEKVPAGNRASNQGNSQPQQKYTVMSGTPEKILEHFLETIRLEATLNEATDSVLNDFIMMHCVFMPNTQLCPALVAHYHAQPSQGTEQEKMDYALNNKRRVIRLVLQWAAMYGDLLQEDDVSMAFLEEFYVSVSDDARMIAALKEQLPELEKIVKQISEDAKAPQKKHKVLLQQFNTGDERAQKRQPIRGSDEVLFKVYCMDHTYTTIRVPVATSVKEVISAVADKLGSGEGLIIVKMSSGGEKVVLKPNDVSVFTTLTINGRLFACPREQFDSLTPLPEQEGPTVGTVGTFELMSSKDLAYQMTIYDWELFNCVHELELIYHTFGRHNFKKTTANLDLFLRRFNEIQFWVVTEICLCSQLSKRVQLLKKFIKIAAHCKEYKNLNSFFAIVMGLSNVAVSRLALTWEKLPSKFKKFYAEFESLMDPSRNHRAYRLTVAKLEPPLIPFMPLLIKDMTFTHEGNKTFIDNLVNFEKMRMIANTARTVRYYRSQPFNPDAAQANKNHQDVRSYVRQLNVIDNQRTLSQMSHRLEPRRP
# [2] = molecular target: Rap guanine nucleotide exchange factor 4 (Homo sapiens) (UniProt Q8WZA2); assay: Confirmatory qHTS for antagonist of cAMP-regulated guanine nucleotide exchange factor 4 (EPAC2) (AID 1645885); details: EPAC2 Rap1B-BODIPY-GDP exchange fluorescence, biochemical; series mostly up to 114 µM; further: potency means the concentration at half of the fitted maximal effect; nearly all actives have a fitted effect of over 25% in size
# [3] = molecular target: Glutathione peroxidase 1 (Homo sapiens) (UniProt P07203); assay: Primary qHTS Assay for Inhibitors of Recombinant Selenoprotein Glutathione Peroxidase 1 (GPX1) (AID 1845191); details: recombinant GPX1, GR-coupled NADPH fluorescence, 15 min; series mostly up to 48.8 µM; further: nearly all actives have a fitted effect of over 65% in size; further: potency means the concentration at half of the fitted maximal effect
# Glutathione peroxidase 1 (Homo sapiens), sequence (P07203 whole entry, looked up): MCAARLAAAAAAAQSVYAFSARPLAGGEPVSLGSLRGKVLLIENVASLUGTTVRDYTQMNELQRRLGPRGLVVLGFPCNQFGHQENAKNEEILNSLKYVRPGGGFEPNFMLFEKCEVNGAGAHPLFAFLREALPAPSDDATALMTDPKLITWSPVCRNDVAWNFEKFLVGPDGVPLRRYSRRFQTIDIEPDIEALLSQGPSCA
# Procedure, shortened: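 10 nM GPX1 + cpd, 30 min RT; start w/ 1 mM GSH, 0.5 mM cumene hydroperoxide, 0.5 mM NADPH, 100 nM GR, 0.01% BSA; buffer 50 mM Tris-HCl pH 7.5, 2 mM EDTA, 150 mM NaCl; Fl 340/450, 0 & 15 min.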
# [4] = molecular target: Phospholipid hydroperoxide glutathione peroxidase GPX4 (Homo sapiens) (UniProt P36969); assay: Primary qHTS Assay for Inhibitors of Recombinant Selenoprotein Glutathione Peroxidase 4 (GPX4) (AID 1845192); details: recombinant GPX4, GR-coupled NADPH fluorescence, 15 min; series mostly up to 50 µM; further: nearly all actives have a fitted effect of over 65% in size
# Phospholipid hydroperoxide glutathione peroxidase GPX4 (Homo sapiens), sequence (P36969 whole entry, looked up): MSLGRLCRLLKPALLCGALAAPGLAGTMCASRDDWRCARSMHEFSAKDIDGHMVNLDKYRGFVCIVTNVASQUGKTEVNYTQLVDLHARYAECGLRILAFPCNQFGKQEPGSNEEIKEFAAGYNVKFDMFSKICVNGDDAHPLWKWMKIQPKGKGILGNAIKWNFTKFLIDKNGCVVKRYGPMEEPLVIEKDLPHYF
# Procedure, shortened: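 NADPH consumption, followed by fluorescence at 340/450 nm between 0 and 15 min, reports GPX4 activity via coupled glutathione reductase (100 nM). Enzyme 200 nM was pre-exposed to compound 30 min; 0.5 mM cumene hydroperoxide and 1 mM GSH served as substrates.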
# [5] = NCATS anti-infectives library activity on HEK293 viability as a counter-qHTS vs the C. elegans viability qHTS (AID 1745854); details: HEK293 viability counter-screen; series mostly up to 41.8 µM;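 further: HEK293 cells exposed to compounds for 24 hr before the viability read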
# Procedure, shortened: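 Compounds were acoustically plated (several concentrations, 1:5, final up to 41.7 uM), then 1500 HEK293 cells added per well and incubated 24 hr at 37C, 5% CO2. CellTiter-Glo was added and luminescence read after 10 min.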
# [6] = molecular target: Luciferin 4-monooxygenase (Photinus pyralis) (UniProt P08659); assay: Primary firefly luciferase (FLuc) qHTS assay for identification of artifact compounds. (AID 1845220); details: purified firefly luciferase, luminescence, 5 min; series mostly up to 54.1 µM; further: nearly all actives have a fitted effect of over 60% in size; further: potency means the concentration at half of the fitted maximal effect
# Procedure, shortened: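 Compounds sat 15 min at room temperature with 10 uM luciferin and 10 uM ATP (pH 7.6 Tris acetate). Firefly luciferase (10 nM final) was then added, and luminescence was read 5 min later. Data normalized to no-enzyme and DMSO controls were Hill-fitted.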
# [7] = Primary fluorescence-based thiol-reactive (MSTI) qHTS assay for identification of artifact compounds. (AID 1845221); details: MSTI thiol-reactivity probe, 1 h; series mostly up to 53.8 µM;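 further: thiol-reactive compounds lower the probe fluorescence signal; nearly all actives have a fitted effect of over 65% in size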
# Procedure, shortened: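 Compounds were incubated 1 h at room temperature in the dark with the MSTI probe (4 uM) in PBS pH 7.4, 2% DMSO. Signals were normalized between Acetyl-MSTI and MSTI.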
# [8] = HepG2 viability counterscreen (readout 2: ATP content) against the NCATS DSHEA and TCM libraries (AID 1794840); details: ATP content luminescence; series mostly up to 27.3 µM;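 further: HepG2 cells exposed to substances for about 24 h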
# Procedure, shortened: (§1)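 HepG2 cells (1,000 cells/well) attached ~4 h, then treated ~24 h at 37C with substances. Protease activity read by GF-AFC (25 uM final, 30 min, Ex/Em 380/510 nm); ATP content then by CellTiter-Glo luminescence.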
# [9] = HepG2 viability counterscreen (readout 1: protease activity) against the NCATS DSHEA and TCM libraries (AID 1794841); details: qHTS concentration series; series mostly up to 27.3 µM;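 further: cells exposed to compounds for about 24 h before the protease read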
# Procedure, shortened: as §1
# [10] = NCATS anti-infectives library activity on the primary C. elegans qHTS viability assay (AID 1745855; calls by dose curve; further: potency means the concentration at half of the fitted maximal effect); details: C. elegans worm area imaging, day 7; series mostly up to 41.8 µM
# Procedure, shortened: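 Viability read-out is GFP fluorescence of PE254-GFP-FLuc C. elegans, measured by laser cytometry (488 nm) at day 0, 3 and 7. Ten L1 worms per well were incubated 7 days at 21 °C with compounds and bacterial capsules in S medium.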
# [11] = Viability counterscreen for antagonist of constitutive androstane receptor (CAR) against the NCATS DSHEA and TCM libraries (AID 1794837); details: CAR reporter cell line viability counterscreen, qHTS; series mostly up to 40 µM;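 further: compound exposure lasted 24 h before viability reading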
# Procedure, shortened: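 HepG2-CYP2B6-hCAR cells (2,500/well) were allowed to attach for 5 h, then exposed to compounds with 48 uM CITCO for 24 h at 37C. Viability was read by CellTiter-Fluor fluorescence after 1 h.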
# [12] = Viability counterscreen for agonist of constitutive androstane receptor (CAR) against the NCATS DSHEA and TCM libraries (AID 1794838); details: HepG2 cell viability counterscreen, CAR agonist assay, co-treated with 0.75 µM CAR antagonist; series mostly up to 40 µM
# Procedure, shortened: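 HepG2-CYP2B6-hCAR cells (2,500/well) attached 5 h, then got compounds plus 0.75 uM PK11195 final. After 24 h at 37C, viability read by CellTiter-Fluor fluorescence (Ex/Em 405/540 nm).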
# [13] = molecular target: Nuclear receptor subfamily 1 group I member 3 (Homo sapiens) (UniProt Q14994); assay: Primary qHTS for agonist of constitutive androstane receptor (CAR) against the NCATS DSHEA and TCM libraries (AID 1794839); details: CAR agonist reporter cells, qHTS luminescence, CAR antagonist co-added at 0.75 µM; series mostly up to 40 µM;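 further: HepG2 cells expressing human CAR with a CYP2B6 reporter plus PK11195 antagonist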
# Nuclear receptor subfamily 1 group I member 3 (Homo sapiens), sequence (Q14994 whole entry, looked up): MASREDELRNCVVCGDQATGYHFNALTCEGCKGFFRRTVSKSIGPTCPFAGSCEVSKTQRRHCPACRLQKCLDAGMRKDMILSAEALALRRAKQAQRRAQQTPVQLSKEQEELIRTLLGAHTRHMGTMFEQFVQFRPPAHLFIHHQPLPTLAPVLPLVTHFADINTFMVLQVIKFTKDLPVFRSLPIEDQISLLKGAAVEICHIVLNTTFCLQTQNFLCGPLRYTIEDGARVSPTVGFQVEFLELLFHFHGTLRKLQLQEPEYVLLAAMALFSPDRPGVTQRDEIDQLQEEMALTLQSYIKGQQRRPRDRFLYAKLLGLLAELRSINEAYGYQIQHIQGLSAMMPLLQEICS
# Procedure, shortened: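 HepG2-CYP2B6-hCAR cells (2,500/well) were attached for 5 h, then treated for 24 h at 37 °C with compounds plus 0.75 µM PK11195. Luciferase luminescence (ONE-Glo) was read, with CellTiter-Fluor viability (Ex/Em 405/540 nm).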
structure (smiles),measurement,setting,value
C[C@@H](O[C@H]1OCCN(Cc2n[nH]c(=O)[nH]2)[C@@H]1c1ccc(F)cc1)c1cc(C(F)(F)F)cc(C(F)(F)F)c1,Potency,[1],inactive
same,Potency,[2],22.1 µM (active)
same,Potency,[3],inactive
same,Potency,[4],inactive
C[C@@]1(c2cc(-c3cncnc3)c(F)cc2F)CCSC(N)=N1,outcome,[5],inactive
same,Potency,[3],inactive
same,Potency,[4],inactive
same,Potency,[6],inactive
same,Potency,[7],inactive
CN1C(=O)C[C@H](C(=O)N[C@@H](Cc2cnc[nH]2)C(=O)N2CCC[C@@H]2C(N)=O)NC1=O,Potency,[3],inactive
same,Potency,[4],inactive
N#CC(c1ccc(Cl)cc1)c1c(Cl)cc(-n2ncc(=O)[nH]c2=O)cc1Cl (stereo not drawn),Potency,[3],inactive
Cc1cccc(-c2[nH]c(C(C)(C)C)nc2-c2ccc3c(c2)OCO3)n1,Potency,[3],inactive
same,Potency,[4],inactive
CC(C)C[C@@H](C(=O)N[C@H](C(=O)OC1CCCC1)c1ccccc1)[C@H](O)C(=O)NO,Potency,[3],inactive
same,Potency,[4],inactive
CC(C)(CO)[C@@H](O)C(=O)NCCC(=O)O,outcome,[8],inactive
same,outcome,[9],inactive
same,Potency,[3],inactive
same,Potency,[4],inactive
CN(C)N=Nc1nc[nH]c1C(N)=O,Potency,[3],inactive
same,Potency,[4],inactive
O=C(NCCCCN1CCOCC1)c1cc2ccccc2o1,Potency,[3],inactive
same,Potency,[4],inactive
C[C@H](CCC(=O)O)[C@H]1CC[C@H]2[C@H]3[C@@H](CC[C@]12C)[C@@]1(C)CC[C@@H](O)C[C@H]1C[C@@H]3O,Potency,[3],inactive
COc1ccc(-c2oc3c(CC=C(C)C)c(O)cc(O)c3c(=O)c2O)cc1,Potency,[3],inactive
CC(=O)Nc1cccc(-n2c(=O)n(C3CC3)c(=O)c3c(Nc4ccc(I)cc4F)n(C)c(=O)c(C)c32)c1,Potency,[10],2.3 µM (active)
same,Potency,[3],inactive
same,Potency,[4],inactive
same,Potency,[6],inactive
same,Potency,[7],inactive
COc1ccc(-c2nc3ccc(C4=NNC(=O)CC4C)cc3[nH]2)cc1 (stereo not drawn),outcome,[5],inactive
same,Potency,[3],inactive
same,Potency,[6],10.7 µM (active)
same,Potency,[7],inactive
Cn1c(=O)c(Oc2ccc(F)cc2F)cc2cnc(NC3CCOCC3)nc21,Potency,[3],16.3 µM (active)
COc1ccc2nc3cc(Cl)ccc3c(Nc3cc(CN4CCCC4)c(O)c(CN4CCCC4)c3)c2n1,Potency,[3],inactive
Nc1ccn([C@@H]2O[C@H](CO)[C@@H](O)[C@H]2O)c(=O)n1,Potency,[3],inactive
same,Potency,[4],inactive
CCOC(=O)[C@@H](N)CCC(=O)N[C@@H](CSCc1ccccc1)C(=O)N[C@@H](C(=O)OCC)c1ccccc1,Potency,[3],inactive
same,Potency,[4],inactive
CCOc1ccccc1N=Nc1c(C)[nH]n(-c2nc(-c3ccccc3)cs2)c1=O,Potency,[3],inactive
same,Potency,[4],inactive
CN(C)CC[C@H](CSc1ccccc1)Nc1ccc(S(=O)(=O)NC(=O)c2ccc(N3CCN(Cc4ccccc4-c4ccc(Cl)cc4)CC3)cc2)cc1[N+](=O)[O-],Potency,[3],inactive
same,Potency,[4],inactive
O=C1CN2Cc3c(ccc(Cl)c3Cl)N=C2N1,Potency,[3],inactive
same,Potency,[4],inactive
C[C@H]1COC2=C1C(=O)C(=O)c1c2ccc2c1CCCC2(C)C,Potency,[3],inactive
Cc1ccc(NC(=O)c2cccc(N(C)C)c2)cc1NC(=O)c1ccc(O)cc1,Potency,[3],inactive
CN1N=C(N)c2cn([C@@H]3O[C@H](COP(=O)(O)O)[C@@H](O)[C@@H]3O)c3ncnc1c23,Potency,[3],inactive
CNC(=O)c1c(-c2ccc(F)cc2)oc2cc(N(CCO)S(C)(=O)=O)c(C3CC3)cc12,outcome,[5],inactive
same,Potency,[3],inactive
same,Potency,[6],inactive
same,Potency,[7],inactive
NCc1c[nH]c(=S)n1[C@H]1CCc2c(F)cc(F)cc2C1,Potency,[3],inactive
Cc1cc(OCCCS(C)(=O)=O)cc(C)c1-c1cccc(COc2ccc3c(c2)OC[C@H]3CC(=O)O)c1,Potency,[3],inactive
O=C(O)CCC=CCC[C@@H]1[C@H](N2CCCCC2)[C@@H](O)C[C@@H]1OCc1ccc(-c2ccccc2)cc1,Potency,[3],inactive
CCC(C)SSc1ncc[nH]1 (stereo not drawn),Potency,[3],inactive
same,Potency,[4],inactive
Cc1cc(NC(=O)Nc2ccc(N(C)C)cc2)c2cc(F)cc(F)c2n1,Potency,[3],inactive
OC[C@H]1O[C@@H](OCCc2ccc(O)cc2)[C@H](O)[C@@H](O)[C@H]1O,outcome,[11],inactive
same,Potency,[12],inactive
same,outcome,[13],inactive
